Experimental findings from ChEMBL document CHEMBL4888484, “Replenishing the malaria drug discovery pipeline: Screening and hit evaluation of the MMV Hit Generation Library 1 (HGL1) against asexual blood stage Plasmodium falciparum ,using a nano luciferase reporter read-out” (2022) are described below.

The campaign covered roughly 150,000 compounds. About 540 (0.36%) showed an effect of 50% or more. The entries come from a sample that favours strong results as a whole.

The test system of the experiment is Plasmodium falciparum. Put plainly: Primary screen in NF54 nanoGlo assay, in single point, at 2uM, 72h; a lower Z score goes with more inhibition. Format: functional, Erythrocyte. The settings on record: timepoint 72 hour.
The term % Inhibition denotes the change of the read-out against control, counted positive when it falls. For the compound `Cc1ccc(CC(=O)Nc2cc(C(F)(F)F)n(C)n2)cn1`, the “% Inhibition” value is -6% and the Z score stood at 0.61.
As for `CCO[C@H]1CN(C(=O)Cc2nc(C)sc2C)C[C@@H]1O`, the “% Inhibition” value is recorded as 0% and the Z score was found to be 0.05.
`COc1ccc(Br)cc1NC(=O)N(C)CCCn1ccnc1`: the “% Inhibition” value turned out to be 8% and the Z score is given as -0.86.
For the compound `NC(=O)N1CCCC(C(=O)N2CCCC2c2ccc(F)c(F)c2)C1` (stereo unspecified), the “% Inhibition” value is given as 0% and the Z score is given as 0.02.
For `O=C(NCCN1CCCC1)c1ccc2nc(-c3ccc(Cl)cc3)cn2c1`, the “% Inhibition” value worked out at 75% and the Z score was -6.47.
The like results for `COc1ccc(C(=O)Nc2ccc3nc(N4CCC(C)CC4)cc(C)c3c2)cc1OC` were, in that order, 7% and -1.1.
For `O=C1N[C@H]2C[C@@H](C(=O)NC[C@H]3O[C@H](CCOc4ccccc41)CC[C@@H]3O)N(Cc1ccc3c(c1)OCO3)C2`, the “% Inhibition” value amounted to 26% and the Z score was -2.92.
As for `C[C@H]1[C@@H]2[C@@H](O)C([C@H](C)C(=O)NC3CCCCC3)CC[C@@]2(C)CC[C@@H]1NC(=O)CC(C)(C)C` (stereo partly specified), the “% Inhibition” value is listed as 69% and the Z score is reported as -5.14.
For `C/C=C(\C)C(=O)N1CCC(N2CCC(C(=O)N3CCCC3)CC2)CC1` the same measures were -12% and 1.74.
The like results for `Cc1oc(C2CCN(C(=O)Nc3cccc(F)c3C)CC2)nc1C(=O)N1CCCC1` were, in that order, -3% and 0.55.
As to `Cc1oc(-c2ccc(C(=O)NCCN(C)C)cc2)nc1CN1CCc2ccccc21`, the “% Inhibition” value was -14% and the Z score is given as 1.84.
In the case of `CCCCN(C)c1cc([C@H]2C[C@@H](N)C2)nc(N)n1`, the “% Inhibition” value is -3% and the Z score is reported as 0.38.
For `CC1(C#N)CCN(Cc2cc(C(C)(C)C)[nH]n2)CC1`, the “% Inhibition” value was 4% and the Z score is on record as -0.56.
As for `COc1ccccc1CNC(=O)c1cc(C)nc2c(-c3ccc(C)cc3)cccc12`, the “% Inhibition” value is 12% and the Z score is recorded as -1.38.
In the case of `Cc1nnc(CN(C)Cc2c[nH]cn2)s1`, the “% Inhibition” value is reported as 4% and the Z score is listed as -0.58.
As to `CN(C)CCNS(=O)(=O)c1c[nH]c2c(Br)cccc12`, the “% Inhibition” value is on record as 31% and the Z score is reported as -3.96.
Regarding `CCOc1ccc(C2c3[nH]c4ccccc4c3C[C@H]3C(=O)N(C4CCN(Cc5ccccc5)CC4)CC(=O)N23)cc1OC` (stereo partly specified), the “% Inhibition” value is given as 79% and the Z score is on record as -7.03.
For `CC(C)CC[C@@H](CCNCCN(C)C)c1ccc(Cl)cc1` the same measures were 90% and -10.16.
For `CCc1ccc(CN2CCC[C@H](CNC(=O)c3ccc[nH]3)C2)nc1`, the “% Inhibition” value is on record as -4% and the Z score is reported as 0.44.
For the compound `Cc1ccc(-c2cccc(C(=O)NCC3CCOCC3)c2)c(C)n1`, the “% Inhibition” value is recorded as -2% and the Z score is on record as 0.22.
The like results for `O=C(COc1ccc(Cl)cc1)NC1CCN(Cc2ccccc2)CC1` were, in that order, -10% and 0.93.
Regarding `CN(C)c1cncc(-c2cc(O)cc(CC[C@H]3CCCCN3)c2)n1`, the “% Inhibition” value is -2% and the Z score turned out to be 0.33.
Turning to `CCN1CCN(c2cccc(NC(=O)c3ccc4[nH]c5ccccc5c(=O)c4c3)c2)CC1`, the “% Inhibition” value stood at 92% and the Z score is given as -9.25.
For `CC(C)N(CC1CCC1)C(=O)NC1CCC(Oc2cnccn2)CC1` (stereo unspecified) the same measures were 29% and -3.26.
`O=C(NCC1CC1)c1ccc2[nH]c3c(c2c1)CCCCC3`: the “% Inhibition” value stood at -12% and the Z score is recorded as 1.65.
For `CC(C)(C)OC(=O)N1CC2CC(=O)CC1C2` (stereo unspecified) the same measures were 3% and -0.39.
Take `CN(Cc1cc2cc(F)ccc2[nH]1)Cc1ccnn1C`: the “% Inhibition” value is -9% and the Z score was found to be 1.38.
For `CC(C)CC[C@@]1(C2CC2)NC(=O)N(Cc2ccc(C#N)cn2)C1=O` the same measures were -14% and 2.83.
Turning to `CNc1ncc(C(=O)N2CCC[C@H](C(=O)c3cc(C)c(OC)c(C)c3)C2)cn1`, the “% Inhibition” value is reported as 4% and the Z score came to -0.72.
For the compound `CCOc1ccc(-c2nc(Cn3ccnn3)co2)cc1`, the “% Inhibition” value is recorded as -6% and the Z score is 1.08.
With `COCCN1CC[C@H](c2ncnn2C2CCCCC2)C1`, the “% Inhibition” value is reported as -7% and the Z score amounted to 1.3.
For the compound `Cc1c(C)n(C[C@@H](O)CNC2CCCC2)c2c(Cl)cccc12`, the “% Inhibition” value is recorded as 48% and the Z score turned out to be -6.21.
As for `COc1cc(CNC2CCCCCC2)ccc1OC[C@@H](O)CN1CCCCCC1`, the “% Inhibition” value is 1% and the Z score was -0.22.
Turning to `C[C@H](NCC1(c2c(F)cccc2F)CC1)c1cnn(C)c1`, the “% Inhibition” value is listed as -3% and the Z score is 0.45.
The like results for `CCOC(=O)C1(C(=O)NCc2cc(C)on2)CCCC1` were, in that order, 7% and -0.84.
Regarding `Cc1nc(C(=O)NC[C@@]23CCC[C@@H]2OCC3)c(-c2ccccc2)o1`, the “% Inhibition” value worked out at 0% and the Z score was -0.01.
On to `O=C(Nc1cnc2c(c1)COCC2)c1cccc(OC(F)F)c1`, for which the “% Inhibition” value is on record as -1% and the Z score amounted to 0.19.
On to `Cc1cc(O)nc2ccc(NC(=O)c3cccc(F)c3)cc12`, for which the “% Inhibition” value is given as 5% and the Z score is given as -0.52.
In the case of `CC(C)=CC1C(C(=O)N(C)CC2COc3ccccc3O2)C1(C)C` (stereo unspecified), the “% Inhibition” value is -4% and the Z score was 0.45.
Regarding `Clc1cccc(CNCCCNc2ccncc2)c1Cl`, the “% Inhibition” value is reported as 67% and the Z score turned out to be -8.81.
In the case of `Cc1nc(CNC(=O)c2nc3ccccc3[nH]c2=O)cs1`, the “% Inhibition” value is 5% and the Z score is reported as -0.75.
With `Oc1ccccc1C1=NN[C@@](O)(C(F)(F)C(F)F)C1`, the “% Inhibition” value amounted to -6% and the Z score is given as 0.8.
For `Cc1cc(=O)[nH]c(-n2nc(C3CC3)cc2NC(=O)C(c2ccccc2)c2ccccc2)n1` the same measures were 86% and -11.5.
